Several values for one entry are separate records, joined by “and”; a condition that tells them apart may be missing. Identical values can stand only once. Activity calls are given as the source filed them. Rule for the calls: active = hit-call score of the fitted dose curve at least 0.9, where 1 is the maximum; inactive = score below 0.9.
These compounds were tested on Interferon-gamma inducible Protein 10 (IP10), CXCL10 (gene 3627) (assay: BSK_hDFCGF_IP10: BioMAP Diversity Plus: hDFCGF Assay for Interferon-gamma inducible Protein 10 (IP10) Biomarker Activity (AID 2283053)). Conditions: primary human foreskin fibroblasts; actives raise or lower the signal.
Protocol: BSK_hDFCGF is a cell-based, multiplexed-readout assay that uses foreskin fibroblast, a human skin primary cell, with measurements taken at 24 hours after chemical dosing in a 96-well plate.BSK_hDFCGF_IP10 is an assay component measured in the BSK_hDFCGF assay. It measures IP-10 antibody related to regulation of gene expression using ELISA technology.Data from the assay component BSK_hDFCGF_IP10 was analyzed into 1 assay endpoint. This assay endpoint, BSK_hDFCGF_IP10, was analyzed with bidirectional fitting relative to DMSO as the negative control and baseline of activity. Using a type of binding reporter, gain or loss-of-signal activity can be used to understand changes in the signaling as they relate to the gene CXCL10. Furthermore, this assay endpoint can be referred to as a primary readout, because this assay has produced multiple assay endpoints where this one serves a signaling function. To generalize the intended target to other relatable targets, this assay endpoint is annotated to the cytokine intended target family, where the subfamily is chemotactic factor.
The levels of cell surface (or secreted, indicated by the prefix "s") biomarker endpoints were measured by ELISA. Overt cytotoxicity to cells in confluent adherent cultures (all systems other than the BT system) was assessed by measuring total protein levels using sulforhodamine B (SRB) staining in parallel cultures at the time of biomarker measurements, indicated as SRB endpoints. For proliferation assays for adherent cell types, individual cell types are cultured at sub-confluence and relative cell numbers quantified by SRB staining at time points optimized for each system (48 h: 3C and CASM3C systems; 72 h: BT and HDF3CGF systems; 96 h: SAg system). SRB was performed by staining cells with 0.1% SRB after fixation with 10% TCA and reading wells at 560 nm.Viability and proliferation of PBMC (T cells) was quantified by Alamar Blue reduction for the SAg and BT systems. For PBMC viability (referred to as PBMC Cytotoxicity within the assay endpoint names), cells were plated (75,000/well in a 96-well plate) and then chemical samples added for 1 h before addition of activators, SEB and TSST-1 (20 ng/mL final concentration each). Cells were incubated for 90 h. Then, Alamar Blue (20 uL/well) (Invitrogen, Cat DAL1100) was added for 6 h, and the plates were read with a fluorescence microplate reader at 546/580 nm (excitation/emission). For PBMC proliferation, cells were plated and activated as above but incubated for only 16 h prior to addition of Alamar Blue. Plates were read after 6 h.
`CCOC(=O)/C=C\C(=O)OCC` was tested, and the outcome was “inactive”.
`O=C1CCCCCCCCCCC1` was tested, and the outcome was “inactive”.
For `CC=C(C)C=CC=C(C)C`, the outcome was “inactive”.
For `Nc1nc(N)nc(-c2ccccc2)n1`, the outcome was “inactive”.
With `Oc1ccc(/C=C/c2cc(O)cc(O)c2)cc1` the outcome was “inactive”.
In the case of `Cc1ccc([N+](=O)[O-])cc1N`, the outcome is reported as “inactive”.
`Fc1ccc(Br)cc1` was tested, and the outcome was “inactive”.
For `CCCCC1C(=O)N(c2ccccc2)N(c2ccccc2)C1=O`, the outcome was “inactive”.
For `C=CC(=O)NC(C)(C)C`, the outcome was “inactive”.
`C=CC(=O)OCCCCCCOC(=O)C=C` was tested, and the AC50 was 2.12 µM (active).
With `COc1ccc(C(=O)c2ccccc2)c(O)c1` the outcome was “inactive”.
For `CC=C(C)C(C)=O`, the outcome was “inactive”.
In the case of `C=CC(=O)OCC(C)OCC(C)OCC(C)OC(=O)C=C` (stereo not given), the AC50 is reported as 14.4 µM (active).
`Cc1c(O)cccc1O` was tested, and the outcome was “inactive”.
For `CC(CCC(=O)O)(c1ccc(O)cc1)c1ccc(O)cc1`, the outcome was “inactive”.
In the case of `CC(C)CCCCCOC(=O)CS`, the outcome is reported as “inactive”.
With `CC(Cl)COP(=O)(OCC(C)Cl)OCC(C)Cl` (stereo not given) the outcome was “inactive”.
For `CCCCCC1=CCCC1=O`, the outcome was “inactive”.
`COC(OC)(C(=O)c1ccccc1)c1ccccc1` was tested, and the outcome was “inactive”.
With `C=CCCCCCCCCC=O` the outcome was “inactive”.
`CC1(C)CC(O)CC(C)(C)N1[O]` was tested, and the outcome was “inactive”.
In the case of `CCCC(C)C(=O)OCC` (stereo not given), the outcome is reported as “inactive”.
With `CCCCCCCCC(CO)CCCCCC` (stereo not given) the outcome was “inactive”.
With `CC/C=C\C/C=C\C/C=C\CCCCCCCC(=O)OC` the AC50 was 10.7 µM (active).
With `CCCCCCCCCCCC(=O)N(C)CC(=O)O` the outcome was “inactive”.
`c1ccc2c(c1)[nH]c1ccccc12` was tested, and the outcome was “inactive”.
In the case of `Oc1c(Cl)cc(Cl)c(Cl)c1Cl`, the AC50 is reported as 31.1 µM (active).
`COc1ccc(C(=O)/C(Br)=C\C(=O)O)cc1` was tested, and the AC50 was 33.1 µM (active) and 32.6 µM (active).
With `CC1=CC=C(C(C)C)CC1` the outcome was “inactive”.
In the case of `CC/C=C\CCOC(=O)c1ccccc1O`, the AC50 is reported as 13.7 µM (active).
For `CCN1CN(CC)CN(CC)C1`, the outcome was “inactive”.
In the case of `O=C(O)C(F)(F)C(F)(F)C(F)(F)C(F)(F)C(=O)O`, the outcome is reported as “inactive”.
With `Clc1cc(Cl)c(Cl)c(Cl)c1Cl` the outcome was “inactive”.
`C[N+](C)(C)CCCNS(=O)(=O)C(F)(F)C(F)(F)C(F)(F)C(F)(F)C(F)(F)C(F)(F)C(F)(F)C(F)(F)F` was tested, and the AC50 was 48.5 µM (active) and 48.9 µM (active).
`CC(C)[N+](C)(CCOC(=O)C1c2ccccc2Oc2ccccc21)C(C)C` was tested, and the outcome was “inactive”.
`CC(C)C(=O)OCCc1ccccc1` was tested, and the outcome was “inactive”.
In the case of `CC(c1cc(C(C)(C)C)cc(C(C)(C)C)c1O)c1cc(C(C)(C)C)cc(C(C)(C)C)c1O`, the outcome is reported as “inactive”.
`C=CC(=O)OCCCCCCCC(C)C` was tested, and the outcome was “inactive”.
With `C1CNCCN1` the outcome was “inactive”.
In the case of `CCNc1nc(NC(C)(C)C)nc(OC)n1`, the outcome is reported as “inactive”.

Source: PubChem BioAssay (EPA / NIEHS)
